According to the supplement of paper PMC8728848:
This is one part of a sample in which the strongest signals are shown more often than they occur.

Assays:
Experiment in all cases: glycan array binding signal (z-score within array); higher = stronger binding
Settings in all cases: glycan notation: IUPAC condensed, linker removed
GalNAc3S(b1-4)GlcNAc = biological target: GalNAc3S(b1-4)GlcNAc
In short: (§1)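 Negative Z-scores can be read as non-binding. The Z-score is calculated within each array and then averaged across arrays of one protein sequence at different concentrations or buffers and across linkers. Arrays, 3228 in all, were curated from the Consortium for Functional Glycomics database and kept only where the protein sequence was available.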

Glc(b1-4)Glc = biological target: Glc(b1-4)Glc
In short: as §1

[1] = biological target: GlcNAc(a1-4)Gal(b1-4)GlcNAc(b1-3)Gal(b1-4)GlcNAc
In short: as §1

[2] = biological target: GlcNAc(a1-4)Gal(b1-4)GlcNAc(b1-3)Gal(b1-4)GlcNAc(b1-3)Gal(b1-4)GlcNAc
In short: as §1

[3] = biological target: GlcNAc(b1-2)[GlcNAc(b1-4)]Man(a1-3)[GlcNAc(b1-4)][GlcNAc(b1-2)[GlcNAc(b1-6)]Man(a1-6)]Man(b1-4)GlcNAc(b1-4)[Fuc(a1-6)]GlcNAc
In short: as §1

[4] = biological target: GlcNAc(b1-2)[GlcNAc(b1-6)]Man(a1-6)[GlcNAc(b1-2)Man(a1-3)]Man(b1-4)GlcNAc(b1-4)GlcNAc
In short: as §1

GlcNAc(b1-3)Gal = biological target: GlcNAc(b1-3)Gal
In short: as §1

[5] = biological target: GlcNAc(b1-3)Gal(b1-3)GalNAc
In short: as §1

[6] = biological target: GlcNAc(b1-3)Gal(b1-4)GlcNAc(b1-3)Gal(b1-4)GlcNAc(b1-2)[GlcNAc(b1-3)Gal(b1-4)GlcNAc(b1-3)Gal(b1-4)GlcNAc(b1-6)]Man(a1-6)[GlcNAc(b1-3)Gal(b1-4)GlcNAc(b1-3)Gal(b1-4)GlcNAc(b1-2)Man(a1-3)]Man(b1-4)GlcNAc(b1-4)[Fuc(a1-6)]GlcNAc
In short: as §1

[7] = biological target: GlcNAc(b1-3)Gal(b1-4)GlcNAc(b1-3)Gal(b1-4)GlcNAc(b1-3)Gal(b1-4)GlcNAc(b1-3)Gal(b1-4)GlcNAc(b1-2)Man(a1-3)[GlcNAc(b1-3)Gal(b1-4)GlcNAc(b1-3)Gal(b1-4)GlcNAc(b1-3)Gal(b1-4)GlcNAc(b1-3)Gal(b1-4)GlcNAc(b1-2)Man(a1-6)]Man(b1-4)GlcNAc(b1-4)GlcNAc
In short: as §1

[8] = biological target: GlcNAc(b1-3)[GlcNAc(b1-6)]GalNAc
In short: as §1

[9] = biological target: GlcNAc(b1-4)GlcNAc(b1-4)GlcNAc(b1-4)GlcNAc(b1-4)GlcNAc
In short: as §1

[10] = biological target: Man(a1-2)Man(a1-2)Man(a1-6)[Man(a1-3)]Man
In short: as §1

Man(a1-2)Man(a1-3)Man = biological target: Man(a1-2)Man(a1-3)Man
In short: as §1

[11] = biological target: Man(a1-2)Man(a1-6)[Man(a1-3)]Man(a1-6)[Man(a1-2)Man(a1-2)Man(a1-3)]Man(b1-4)GlcNAc(b1-4)GlcNAc
In short: as §1

[12] = biological target: Neu5Ac(a2-3)Gal(b1-3)GalNAc(b1-3)Gal(a1-4)Gal(b1-4)Glc
In short: as §1

[13] = biological target: Neu5Ac(a2-3)Gal(b1-3)GlcNAc(b1-6)GalNAc
In short: as §1

[14] = biological target: Neu5Ac(a2-3)Gal(b1-4)GlcNAc(b1-3)Gal(b1-4)GlcNAc
In short: as §1

[15] = biological target: Neu5Ac(a2-3)Gal(b1-4)[Fuc(a1-3)]GlcNAc(b1-3)GalNAc
In short: as §1

[16] = biological target: Neu5Ac(a2-6)Gal(b1-4)GlcNAc(b1-2)Man(a1-3)[GlcNAc(b1-4)][Neu5Ac(a2-6)Gal(b1-4)GlcNAc(b1-2)Man(a1-6)]Man(b1-4)GlcNAc(b1-4)GlcNAc
In short: as §1

[17] = biological target: Neu5Ac(a2-6)Gal(b1-4)GlcNAc(b1-2)Man(a1-6)Man(b1-4)GlcNAc(b1-4)GlcNAc
In short: as §1

[18] = biological target: Neu5Ac(a2-6)Gal(b1-4)GlcNAc(b1-3)Gal(b1-4)GlcNAc(b1-3)Gal(b1-4)GlcNAc(b1-2)Man(a1-3)[Neu5Ac(a2-6)Gal(b1-4)GlcNAc(b1-3)Gal(b1-4)GlcNAc(b1-3)Gal(b1-4)GlcNAc(b1-2)Man(a1-6)]GalNAc
In short: as §1

[19] = biological target: Neu5Ac(a2-8)Neu5Ac(a2-3)Gal(b1-3)GalNAc(b1-4)[Neu5Ac(a2-8)Neu5Ac(a2-3)]Gal(b1-4)Glc
In short: as §1

[20] = biological target: Neu5Ac(a2-8)Neu5Ac(a2-3)Gal(b1-4)Glc
In short: as §1

[21] = biological target: Neu5Ac(a2-8)Neu5Ac(a2-8)Neu5Ac(a2-3)[GalNAc(b1-4)]Gal(b1-4)Glc
In short: as §1

[22] = biological target: Neu5Gc(a2-3)Gal(b1-3)[Fuc(a1-4)]GlcNAc
In short: as §1

[23] = biological target: Neu5Gc(a2-3)Gal(b1-4)[Fuc(a1-3)]GlcNAc
In short: as §1

B1: SJCP3842 (Schistosoma japonicum) (protein)
chain: MFKMRIINLVNISTVLLLINLLQTKSRLVGKENGFMLTVSIYGAQLSDKMTSVPVSWTIDYEDPEKSAFKKLVTDSCDTFSEYVKSQIPKGSVDGQCTSHIFQRPGSGSGVSISLTLSFIYVDVTQPDTVALKTELEKHFANFVTIHSHKITQAQFRINQKAIVIPTGDKDAIDGSKWKIIAIIALVALAIVVIGGFIYICVK
Q: With B1 as the binder, how does the “glycan array binding signal (z-score)” value (GalNAc3S(b1-4)GlcNAc) read?
A: 0.48

Q: And the “glycan array binding signal (z-score)” value (Glc(b1-4)Glc)?
A: -0.571

Q: What about the “glycan array binding signal (z-score)” value [1] of the same binder?
A: -0.28

Q: What about the “glycan array binding signal (z-score)” value [2] of the same binder?
A: 2.47

Q: What about the “glycan array binding signal (z-score)” value [3] of the same binder?
A: 0.364

Q: What about the “glycan array binding signal (z-score)” value [4] of the same binder?
A: -0.597

Q: What about the “glycan array binding signal (z-score)” value (GlcNAc(b1-3)Gal) of the same binder?
A: -1.01

Q: And the “glycan array binding signal (z-score)” value [5]?
A: -0.211

Q: What about the “glycan array binding signal (z-score)” value [6] of the same binder?
A: 1.43

Q: What about the “glycan array binding signal (z-score)” value [7] of the same binder?
A: -0.488

Q: And the “glycan array binding signal (z-score)” value [8]?
A: -0.578

Q: And the “glycan array binding signal (z-score)” value [9]?
A: 0.984

Q: What about the “glycan array binding signal (z-score)” value [10] of the same binder?
A: -0.903

Q: What about the “glycan array binding signal (z-score)” value (Man(a1-2)Man(a1-3)Man) of the same binder?
A: -1.03

Q: What about the “glycan array binding signal (z-score)” value [11] of the same binder?
A: -0.995

Q: What about the “glycan array binding signal (z-score)” value [12] of the same binder?
A: 0.587

Q: And the “glycan array binding signal (z-score)” value [13]?
A: 1.36

Q: What about the “glycan array binding signal (z-score)” value [14] of the same binder?
A: 1.89

Q: What about the “glycan array binding signal (z-score)” value [15] of the same binder?
A: 2.37

Q: What about the “glycan array binding signal (z-score)” value [16] of the same binder?
A: -0.194

Q: And the “glycan array binding signal (z-score)” value [17]?
A: 2.88

Q: And the “glycan array binding signal (z-score)” value [18]?
A: 4.64

Q: And the “glycan array binding signal (z-score)” value [19]?
A: 3.14

Q: What about the “glycan array binding signal (z-score)” value [20] of the same binder?
A: -1.34

Q: And the “glycan array binding signal (z-score)” value [21]?
A: 0.881

Q: What about the “glycan array binding signal (z-score)” value [22] of the same binder?
A: -0.715

Q: What about the “glycan array binding signal (z-score)” value [23] of the same binder?
A: 0.854
